Screening data: PubChem BioAssay, National Center for Advancing Translational Sciences (NCATS)
Tau fibril FP – qHTS for Inhibitors of Tau Fibril Formation, Fluorescence Polarization; K18 P301L tau heparin fibrillization, Alexa594 FP, 6 h; Potency, µM (top dose mostly 57.7 µM), for the others: top-dose activity, negative = inhibition, most hits filed as inhibitors; 280,000 compounds, 0.39% hits; AID 1468, 2008; Microtubule-associated protein tau (Homo sapiens), P10636; further: nearly all actives have a fitted effect of over 55% in size
Target sequence (P10636 561-689 P618L limits assumed): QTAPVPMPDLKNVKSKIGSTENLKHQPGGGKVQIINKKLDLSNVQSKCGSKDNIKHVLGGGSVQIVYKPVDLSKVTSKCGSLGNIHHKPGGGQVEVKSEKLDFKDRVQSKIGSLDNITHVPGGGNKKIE
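Human tau K18 […] P301L fragment, 15 uM unlabeled plus 0.24 uM Alexa 594-labeled tau (final), with compound and 20 uM heparin in 100 mM sodium acetate pH 7; 6 hr at 37 C, then Alexa 594 FP read.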
Tau fluor counter – Counterscreen qHTS for Inhibitors of Tau Fibril Formation, Fluorescence Polarization | tau K18 P301L Alexa594 fluorescence, heparin fibrillization | Potency, µM (highest dose often 57.7 µM), for the others: at the top dose activity change, negative = decrease | 280,000 compounds, 0.93% hits; further: nearly all actives have a fitted effect of over 55% in size
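Human tau K18 P301L (15 uM unlabeled, 0.24 uM Alexa 594-labeled) in 100 mM sodium acetate pH 7 with 20 uM heparin, 6 hr at 37 C. ThT 30 uM added, 1 hr ambient; Alexa 594 FP and total fluorescence read at 555/632 nm.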
TR SRC2 fluor cs – Total Fluorescence Counterscreen for Inhibitors of the Interaction of Thyroid Hormone Receptor and Steroid Receptor Coregulator 2. TRb/SRC2 Texas Red total fluorescence interference. 280,000 compounds, 0.29% hits. AID 1479, 2009. Potency, µM (titrated, usually from 106 µM), inactives show top-dose fluorescence change, negative = quenching; active means well fitted curve in either direction with a large enough effect; inconclusive means small, poorly fitted or top-dose-only effect
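Flags fluorescent or light-absorbing compounds by total fluorescence, S + 2P, at 555 nm excitation and 632 nm emission. Mixture: 20 nM Texas Red SRC2 peptide, 0.6 uM human TRb LBD, 1 uM T3, 5% DMSO; compound exposure 5 h at ambient temperature.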
Tau ThT inhib – qHTS for Inhibitors of Tau Fibril Formation, Thioflavin T Binding; Microtubule-associated protein tau (Homo sapiens), P10636; recombinant tau K18 P301L, heparin-induced fibrillization, ThT fluorescence; Potency, µM (series often up to 57.4 µM), inactives show at the highest dose activity, negative = inhibition, hits mostly inhibitors; 270,000 compounds, 2.1% hits; further: nearly all actives have a fitted effect of over 55% in size
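Fibril formation assay: tau K18 P301L at 15 uM with trace Alexa 594 label, heparin inducer 20 uM, pH 7 sodium acetate buffer, 37 C for 6 hr; endpoint ThT signal.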
TRb SRC2 PPI – qHTS for Inhibitors of the Interaction of Thyroid Hormone Receptor and Steroid Receptor Coregulator 2 | TRbeta-SRC2 peptide binding, fluorescence polarization; receptor liganded with 1 µM T3 | Potency, µM (top dose mostly 106 µM), for the others: at the highest dose activity change, negative = inhibition, actives largely listed as inhibitors | 280,000 compounds, 0.065% hits | Thyroid hormone receptor beta (Homo sapiens), P10828;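 further: plate controls were bound peptide for no effect and peptide without receptor for full effect; nearly all actives have a fitted effect of over 50% in size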
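TRb LBD 0.6 uM + Texas Red SRC2 peptide 20 nM, 1 uM T3, Tris buffer w/ 5% DMSO; compound pinned, 5 h RT; FP read ex 555/em 632; normalized to unbound and bound controls.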
Active calls of the source: *; ? = inconclusive; nt = not tested or not shown; [ ] = remark or other dose. This is a sample that favours compounds with a hit; in the whole collection about 3.1% have one here. Unless noted, the call rests on the fitted dose curve; in most records, active means well fitted curve in the direction sought with a large enough effect; inconclusive means small, poorly fitted or top-dose-only effect, or another doubt; inactive means no such curve, though single readings can be large; an effect the other way counts as inactive or inconclusive. Unless noted, on the % scale 0 is the no-effect control and ±100 the full control effect; potency means the concentration at half of the fitted maximal effect.

SMILES	Tau fibril FP	Tau fluor counter	TR SRC2 fluor cs	Tau ThT inhib	TRb SRC2 PPI
O=C(Nc1cccc(O)c1)c1ccc(Br)cc1	1%	-17%	0%	-8%	10%
S=C1SCN(Cc2ccco2)CN1Cc1ccco1	-11%	-20%	1%	?	-5%
N#C/C(=C\c1ccc(O)c(O)c1)C(=O)c1ccc(O)c(O)c1	0%	-25%	-6%	?	-3%
CN(C)c1ccc(/C=C2\N=C(c3ccc(Cl)c([N+](=O)[O-])c3)NC2=O)cc1	-15%	?	5%	0.89µM*	6%
O=[N+]([O-])c1cc(C(F)(F)F)cc([N+](=O)[O-])c1NN=C1CCCCC1	?	?	-11%	13µM*	0%
O=C(COc1ccc(F)cc1)NC1CC(=O)N(c2ccc3c(c2)OCCO3)C1 (stereo unspecified)	-3%	3%	1%	3%	-5%
CCOC(=O)C(NC(C)=O)(N1CCc2ccccc2C1)C(F)(F)F (stereo unspecified)	?	-15%	0%	25µM*	0%
Cc1ccc(NC(=O)CCn2cnc3ccccc3c2=O)cc1Cl	-11%	0%	0%	1%	3%
CCOC(=O)c1ccccc1NC(=O)NC(C)c1c(-n2cccc2)sc(C)c1C (stereo unspecified)	-9%	-7%	22µM*[quencher]	-2%	-14%
Cc1nn(-c2ccccc2)c2c1C1(C(=O)N(C)c3ccccc31)C(C#N)=C(N)O2 (stereo unspecified)	?	?	-5%	22µM*	-1%
CC1(C)Oc2ccc3ccc(=O)oc3c2/C(=C/Nc2ccc(O)cc2)C1=O	8%	13µM*[quencher]	-3%[53 µM]	-17%	4%[53 µM]
COc1cc(/C=N/NC(=O)/C(=C\c2ccc([N+](=O)[O-])cc2)NC(=O)c2ccccc2)cc(OC)c1O	15%	?	-4%	28µM*	-8%
C=CCN1C(=O)CS/C1=C(\C#N)S(=O)(=O)c1ccc(C)cc1	-2%	-15%	40µM*[fluorescent]	-21%	?
CC1=CC(=O)C=C(C)C1=NOC(=O)/C=C\c1ccccc1	?	-17%	-2%	16µM*	2%
CC(C)C(=O)N1c2nc(C(C)C)nn2C2(CCCCC2)[C@@H]2CCCC[C@@H]21	-5%	-6%	-26%	-5%	-3%
O=C(Cn1c(=O)n(Cc2ccc(C(=O)NCc3ccccc3Cl)cc2)c(=O)c2ccccc21)Nc1ccc(F)cc1	?	-18%	-1%	7%	2%
CCOc1ccc(S(=O)(=O)NCCC(=O)OCC(=O)Nc2cc(C)on2)cc1	-1%	?	-4%	nt	3%
Cc1ccc(CNc2ncnc3ccc(-c4c(C)noc4C)cc23)o1	nt	nt	-1%	nt	-1%
CN(C)c1ccc(N=Nc2nc3ccccc3n2C)cc1	?	13µM*[quencher]	-2%	0.5µM*	6%
CC1(C)CC(NCCCCCCNC2CC(C)(C)NC(C)(C)C2)CC(C)(C)N1	nt	nt	1%[201 µM]	nt	6%[201 µM]
O=C1OC(c2ccccc2)=N/C1=C\N1CCCCC1	5%	-4%	-5%	5%	-17%
COc1ccc(NC(=O)N2CCN(c3ccc([N+](=O)[O-])cc3)CC2)cc1	5%[2.34 µM]	-8%	0%	-1%	-7%
COn1c(C)c(C(C)=O)c2c3nonc3ccc21	?	-15%	-1%	14µM*	-2%
Oc1cccc2c(NC(=S)Nc3ccc(SC(F)F)cc3)cccc12	?	11µM*[quencher]	-1%	10µM*	6%
O=S(=O)(Nc1ccc(-c2csc(-c3ccccc3)n2)cc1)c1ccccc1	?	?	-3%	1%	8%
CCOc1ccccc1Nc1ccnc2cc(Cl)ccc12	-5%	-15%	?	-16%	-18%
